Assay results from paper PMC4336329 (PLoS ONE, 2015).
About 14,000 (4.5%) of roughly 310,000 compounds showed an effect of 50% or more. Effects have a minus sign here. This excerpt belongs to a sample that is enriched for strong results.

The compounds below were run against human ether-à-go-go-related gene (hERG) potassium channel (human, UniProt Q12809) (assay: primary screen, population patch clamp on CHO cells stably expressing hERG; higher = less effect of the substance).
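Further: peak tail current of the secondary pulse compared with the same well before compound.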

Sequence of human ether-à-go-go-related gene (hERG) potassium channel (Q12809 whole entry, looked up): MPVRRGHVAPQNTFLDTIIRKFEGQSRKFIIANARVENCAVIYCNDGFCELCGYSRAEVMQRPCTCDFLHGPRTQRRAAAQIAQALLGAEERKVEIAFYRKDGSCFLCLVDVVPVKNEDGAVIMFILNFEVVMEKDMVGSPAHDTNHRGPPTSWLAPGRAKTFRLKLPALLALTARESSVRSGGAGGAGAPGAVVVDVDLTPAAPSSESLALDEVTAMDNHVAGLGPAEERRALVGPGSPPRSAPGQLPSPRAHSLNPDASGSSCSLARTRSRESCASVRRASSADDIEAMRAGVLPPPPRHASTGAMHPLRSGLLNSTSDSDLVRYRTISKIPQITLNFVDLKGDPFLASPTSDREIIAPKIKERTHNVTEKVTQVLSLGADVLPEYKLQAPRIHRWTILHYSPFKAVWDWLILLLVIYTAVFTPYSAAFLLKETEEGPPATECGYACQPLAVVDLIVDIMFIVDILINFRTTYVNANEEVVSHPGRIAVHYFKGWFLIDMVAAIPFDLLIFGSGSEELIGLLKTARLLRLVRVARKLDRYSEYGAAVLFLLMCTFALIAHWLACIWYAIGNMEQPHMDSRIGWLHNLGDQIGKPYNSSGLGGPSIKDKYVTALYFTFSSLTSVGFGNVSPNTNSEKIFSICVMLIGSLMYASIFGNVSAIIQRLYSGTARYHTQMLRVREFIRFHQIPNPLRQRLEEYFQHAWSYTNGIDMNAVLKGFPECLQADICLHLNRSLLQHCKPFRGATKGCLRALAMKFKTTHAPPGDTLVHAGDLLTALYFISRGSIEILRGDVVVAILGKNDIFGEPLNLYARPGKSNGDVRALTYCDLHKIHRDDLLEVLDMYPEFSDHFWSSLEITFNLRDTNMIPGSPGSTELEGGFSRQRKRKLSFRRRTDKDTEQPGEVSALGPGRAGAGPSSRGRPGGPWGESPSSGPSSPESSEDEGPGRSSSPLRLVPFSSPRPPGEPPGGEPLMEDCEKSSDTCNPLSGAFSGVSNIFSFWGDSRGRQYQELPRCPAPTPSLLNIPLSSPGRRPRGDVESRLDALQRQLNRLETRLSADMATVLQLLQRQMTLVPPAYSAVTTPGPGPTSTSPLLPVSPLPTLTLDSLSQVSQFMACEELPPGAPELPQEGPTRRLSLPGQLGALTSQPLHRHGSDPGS

Row | Compound | hERG current change (%, negative = inhibition) at 10uM [%]
1 | CCN(CC)CCNC(=O)c1sc2nc(-c3ccccc3)cn2c1C | -67.4
2 | Cl.NNc1nc(-c2ccccc2)cs1 | 29.7
3 | CC(=O)N(CCc1cccc(C)c1)Cc1cc2ccc(C)cc2[nH]c1=O | -19.7
4 | Cn1cc(CN2CCN(Cc3ccccc3)CC2)c(-c2cccc(Cl)c2)n1 | -53
5 | CC(C)N1CCC(N2CCN(C/C=C/c3ccccc3)CC2CCO)CC1 (centres unmarked) | -7.17
6 | Cc1ccc(CNC(=O)CCC2CCCN(C(=O)CCC(F)(F)F)C2)o1 (centres unmarked) | 3.62
7 | CCCCCCn1c(CN2CCCCC2C)nc2c1c(=O)n(C)c(=O)n2C (centres unmarked) | -60.5
8 | Cn1c(CCN2CCN(c3ccccn3)CC2)nc2cc(NS(=O)(=O)c3ccc(Cl)cc3)ccc21 | -84.3
9 | CN1CCN(C(=O)/C=C/c2ccc(C#N)cc2)CC1 | -54.3
10 | CCCCCC(=O)N1CC2(CC(c3cccc(NC(=O)COc4ccc(Cl)cc4)c3)=NO2)C[C@@H]1C(N)=O (some centres unmarked) | -77
11 | Nn1c(SCC(=O)Nc2c(F)cc(F)cc2Br)nnc1C1CCCCC1 | 3.21
12 | COc1ccc2c(c1OC)C(=O)N(c1ccc(O)cc1)C2 | 13.5
13 | Cc1ccccc1OCC(=O)Nc1ccc(N2CCN(C)CC2)c(Cl)c1 | -68.8
14 | CC1(c2nnc(Cc3ccccc3)o2)CC(c2ccccc2)=NO1 (centres unmarked) | -18
15 | CC1(C)CC(NC(=S)NCc2ccco2)CC(C)(C)N1 | 18.9
16 | CS(=O)(=O)N1CCN(CC2CC3C=CC2C3)CC1.O=C(O)C(=O)O (centres unmarked) | 5.01
17 | CCCCN(CCCC)CCNC(=O)c1cn(CC)c2ccc(S(=O)(=O)N3CCc4ccccc4C3)cc2c1=O | -78.8
18 | FC(F)(F)c1cccc(Nc2nc(N3CCOCC3)nc(N3CCOCC3)n2)c1 | 15.6
19 | CC1=NN(C(N)=S)C(=O)C1N=Nc1c(Br)cc(Br)cc1Br (centres unmarked) | -8.08
20 | CCOc1ccc(N(CC(=O)NCc2ccc(Cl)cc2)S(=O)(=O)c2ccccc2)cc1 | 20.4
21 | Cc1c(NC=C(C#N)C#N)c(=O)n(-c2ccccc2)n1C | 35.5
22 | CCOC(=O)c1ccc2c(c1)n(CC)c(/C=C/N(C)c1ccccc1)[n+]2CC.[I-] | -74.3
23 | O=C(c1ccc(N2CCCC2)c([N+](=O)[O-])c1)N1CCN(S(=O)(=O)c2ccc(Cl)cc2)CC1 | -36.2
24 | C=CCN1C(=O)/C(=C\C=C2\N(C)c3ccccc3C2(C)C)SC1=S | 10.7

Row | Compound | hERG current change (%, negative = inhibition) at 10uM [%]
25 | COc1ccc(CNC(=S)NCc2ccc(F)cc2)cc1OC | -0.604
26 | COC(=O)c1ccc(CSc2nnc3n(Cc4ccccc4OC)c(=O)c4ccccc4n23)o1 | -19.3
27 | Cc1nn(-c2ccccc2)c(Oc2ccccc2)c1C=O | -6.92
28 | C[C@@]12CCC=C[C@H]1[C@H](c1ccoc1)N(Cc1ccccc1)C2=O | -8.15
29 | CCOc1ccc(-c2nnc3n2N=C(c2ccc(OC)cc2)CS3)cc1 | 0.919
30 | COc1cc(Cl)c(C)cc1NC(=O)CSc1cc(Cl)ccc1Cl | 7.31
31 | Oc1cccc(-c2nc3c4c(ncn3n2)-c2ccccc2CC42CCCC2)c1 | -7.64
32 | CC(=O)Nc1cccc(-c2nc3ccccc3s2)c1 | -13.4
33 | O=C(CC1C(=O)NCCN1Cc1cccc(F)c1)NC1CCC1 (centres unmarked) | -3.12
34 | COc1ccc(OC)c(NC(=O)C2CC(=O)N(c3ccccc3)C2)c1 (centres unmarked) | 5.86
35 | Cc1ccc(SCC(=O)OCC(=O)N(CC(C)C)C2CCS(=O)(=O)C2)cc1C (centres unmarked) | -4.29
36 | C=CCN1C[C@@H](C)N(C(c2ccc(C(=O)N(CC)CC)cc2)c2cccc(OC)c2)C[C@@H]1C (some centres unmarked) | -65.3
37 | O=C(NCC1CC1)c1onc(CSc2ccncc2)c1C(=O)NCC1CC1 | -11.9
38 | COc1ccc(N2CCN(C(=O)CCc3nnc4ccc(N5CCCC5)nn34)CC2)cc1 | -7.68
39 | CCOC(=O)C1=C(C)N=c2s/c(=C\c3cccc(OCC(=O)O)c3)c(=O)n2C1c1ccccc1OC (centres unmarked) | 28.7
40 | Cc1cccc(NC(=O)CSCC(=O)N2CCN(Cc3ccc4c(c3)OCO4)CC2)c1 | -23.3
41 | Cc1ccc(NC(=O)Cn2cnc3cc([N+](=O)[O-])ccc3c2=O)cc1 | 0.77
42 | O=C(NCc1n[nH]c(=O)c2ccccc12)C1CC(=O)N(c2ccccc2)C1 (centres unmarked) | -1.81
43 | Cc1ccc(Nc2nc(NCCCN3CCOCC3)nc(N)c2[N+](=O)[O-])cc1 | -66.1
44 | COCCC(=O)N1CCC(Oc2ccc(C(=O)N(C)C(C)c3ccon3)cc2)CC1 (centres unmarked) | 13.1
45 | Cc1ccnc(-n2c(C)cc(/C=C3\C(=O)NC(=S)N(C)C3=O)c2C)c1 | 12.9
46 | C=CCN1C(=O)/C(=C/c2ccc(OC)cc2)S/C1=N/c1nccs1 | 13.4
47 | NNC(=O)CSc1nc(-c2ccccc2)cn1-c1ccccc1 | -0.037
48 | CC(C)(C)c1ccc(C(=O)NCCCNC(=O)c2cccnc2)cc1 | 11.7

Row | Compound | hERG current change (%, negative = inhibition) at 10uM [%]
49 | CCCNC(=O)C/C(C)=N/NC(=O)COc1ccc(C)cc1Br | -20.9
50 | CCOC(=O)Cn1nc(C)cc1NC(=O)c1cccnc1 | 10
51 | CCOc1cccc(=O)c2c(C)n(CC(=O)c3ccccc3)c(C)c12 | -6.91
52 | O=C(Cc1cccs1)N/N=C/C(Br)=C/c1ccccc1 | 10.1
53 | O=C(CN1C(=O)C2CC=CCC2C1=O)Nc1ccc(OC(F)(F)F)cc1 (centres unmarked) | -14.2
54 | Cc1cc(-c2ccc(C)c(S(=O)(=O)NCCCN3CCN(c4ccccc4)CC3)c2)on1 | -33.2
55 | CCOC(=O)Nc1cccc(Nc2ccccc2)c1 | -74.8
56 | CCOC(=O)C1(CCc2ccccc2)CCN(Cc2ccc(NC(C)=O)cc2)CC1 | -76.6
57 | CCN(CCn1cccn1)Cc1cn[nH]c1-c1ccc(-c2ccccc2)cc1 | 9.21
58 | Cc1ccc(-n2cc(CN3CCN(c4ccccn4)CC3)c(-c3ccc(F)cc3)n2)cc1 | 11.2
59 | O=C(CC(=O)Nc1ccc(Cl)cc1)N/N=C\c1cccc(F)c1 | 16.6
60 | COc1ccc(C2=NN(C(=O)CCC(=O)O)C(c3ccc(Br)cc3)C2)cc1 (centres unmarked) | 29.9
61 | CN(CC(=O)Nc1ccc(S(=O)(=O)N2CCCC2)cc1)Cc1ccc(Cl)cc1Cl | 10.8
62 | COCCNS(=O)(=O)c1ccc2c(c1)Cc1cc(S(=O)(=O)NCCOC)ccc1-2 | -22.1
63 | O=C(Nc1cc2c(cc1Br)OCCO2)c1cccnc1 | 1.58
64 | COc1ccc(C(=O)C2CCCN(Cc3cccn3-c3nccs3)C2)cc1OC (centres unmarked) | -82
65 | c1ccc(CN2CCN(CCCNc3ccc4nnc(-c5ccccc5)n4n3)CC2)cc1 | -59.7
66 | CCOc1ccccc1CNC(=O)C1CCC(=O)N1C(C)C (centres unmarked) | 1.56
67 | CCn1c(SC)nnc1C1CCN(S(=O)(=O)c2ccc(OC)cc2)CC1 | -4.3
68 | Cc1ccccc1C(=O)N1CCC(C(=O)Nc2ccc3c(c2)OCCO3)CC1 | 5.7
69 | COc1ccc(CNC(=O)c2ccc(N3CCOCC3)c([N+](=O)[O-])c2)cc1 | -52.1
70 | O=C(COC(=O)c1ccccc1NS(=O)(=O)c1cccs1)NCC12CC3CC(CC(C3)C1)C2 | 5.15
71 | COc1ccc(CN(CCC(c2ccccc2)c2ccc(OC(C)C)cc2)C(=O)CCl)cc1OC (centres unmarked) | -1.82
72 | COC(=O)c1ccc(NC(=O)CCS(=O)(=O)c2ccc(Br)cc2)cc1 | 28.8

Row | Compound | hERG current change (%, negative = inhibition) at 10uM [%]
73 | Cc1ccc(S(=O)(=O)Nc2cccc(C(=O)NCCCN3CCOCC3)c2)cc1F | -10.2
74 | CC(=O)c1ccc(NC(=O)CSc2nc(=O)n(CCN3CCOCC3)c3c2CCC3)cc1 | -7.74
75 | O=C(N/C(=C/c1ccccc1)C(=O)N1CCCCCC1)c1ccccc1 | -12.4
76 | Cc1cc2occ(CC(=O)N(CC(C)C)c3c(N)n(Cc4ccccc4)c(=O)[nH]c3=O)c2cc1C | -18.4
77 | CCCCn1c(=NC(=O)c2cccnc2)c(C#N)cc2c(=O)n3cccc(C)c3nc21 | -10.6
78 | O=C(Nc1nnc(C2=COCCO2)o1)c1ccc(Br)cc1 | -0.63
79 | CCCCCC(=O)NC(=S)Nc1ccc(NC(=O)c2ccco2)cc1 | 2.58
80 | Cc1cccc(NC(=O)c2c(O)c3ccccc3n(C)c2=O)c1 | 25.8
81 | O=c1[nH]c(/C=C/c2ccc3c(c2)OCO3)c([N+](=O)[O-])c(=O)[nH]1 | 45.8
82 | Oc1c(CN2CCOCC2)cc(-c2ccccc2)cc1CN1CCOCC1 | -12.7
83 | C[C@@H](C(=O)O)[C@@H]1C[C@@]1(C)[C@@H](NC(=O)OCc1ccccc1)c1ccccc1 | 16.8
84 | O=C(NCc1ccco1)C1CCN(C(=O)c2ccc(Cl)cc2Cl)CC1 | -0.217
85 | O=C(Nc1ccccc1)N1CCCc2ccccc21 | -79.2
86 | CCCCCCn1c(CN2CCCCC2CC)nc2c1c(=O)n(C)c(=O)n2C (centres unmarked) | -51.9
87 | Br.N=c1n(CCN2CCCCC2)c2ccccc2n1CC(=O)c1ccc(Cl)c(Cl)c1 | -72.6
88 | COc1cc(NC(=O)CN(C)S(=O)(=O)c2ccc(-c3ccc(=O)[nH]n3)s2)cc(OC)c1 | -5.53
89 | Cc1onc(-c2ccccc2)c1C(=O)NCC(O)c1ccccc1 (centres unmarked) | 5
90 | CCCCN(CCCNC(=O)C1CCN(C(=O)c2cc3sccc3n2C)CC1)Cc1ccccc1 | -60.8
91 | Cl.c1coc(Cn2nnnc2CN2CCN(C3CCCCC3)CC2)c1 | -41.4
92 | Cc1ccc(-n2ncc3c(SCC(=O)Nc4cc(C)on4)ncnc32)c(C)c1 | 17.9
93 | Nc1ccc(C2(c3ccc(N)cc3)CCCCC2)cc1 | 22.1
94 | CC(C)c1ccc(NC(=O)C2C3C=CC4(O3)C2C(=O)N(CCCN2CCOCC2)C4C(=O)NC2CCCCC2)cc1 (centres unmarked) | 19.9
95 | O=C(Nc1ccc(Oc2ccccc2)cc1)C1CCN(c2ncccn2)CC1 | 0.064
